# The supplement of paper PMC10981050
# Several values for one entry are separate records, joined by “and”; a condition that tells them apart may be missing. Equal values may be shown once. Where a name gives a salt, the structure may show the parent alone.
# Experiments:
# Assay in all cases: cell viability relative to vehicle control; higher = less cytotoxic
# Conditions in all cases: 10 µM
# K562 = tested on: K562
# Method in brief: (§1)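 CRISPR-edited mutant clones and isogenic wild-type clones from four leukaemia lines were screened against Selleck bioactive, kinase and epigenetic probe libraries, with identity-inconsistent compounds excluded. Each compound was acoustically dispensed at a single 10 µM dose into 384-well plates holding 2000 cells in 50 µL medium per well. After 48 h the supernatant was removed and CellTiter-Glo luminescence was read. Viability was expressed as percent of the on-plate vehicle control and analysed in Genedata Screener.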
# MARIMO = tested on: MARIMO
# Method in brief: as §1
# MOLM14 = tested on: MOLM14
# Method in brief: as §1
# OCI-AML2 = tested on: OCI-AML2
# Method in brief: as §1
Structure (SMILES),cell viability (K562; SRSF2 genotype: SRSF2 P95H/wt),cell viability (K562; SRSF2 genotype: SRSF2 wt/wt),cell viability (MARIMO; SRSF2 genotype: SRSF2 P95H/wt),cell viability (MARIMO; SRSF2 genotype: SRSF2 wt/wt),cell viability (MOLM14; SRSF2 genotype: SRSF2 P95H/wt),cell viability (MOLM14; SRSF2 genotype: SRSF2 wt/wt),cell viability (OCI-AML2; SRSF2 genotype: P95H/wt),cell viability (OCI-AML2; SRSF2 genotype: wt/wt)
Cc1cc2c(F)c(Oc3ncnn4cc(OC[C@@H](C)O)c(C)c34)ccc2[nH]1,94.6% and 98.7%,99.5%,107%,106%,97.5%,104%,97.5%,86.6%
CCOC(=O)C=Cc1ccc(OC)cc1 [Ethyl 4-Methoxycinnamate],86% and 83.2%,80%,81.3%,88.4%,83.9%,84.5%,84.6%,83.5%
"Cc1cn([C@@H]2C[C@@H](O)[C@H](CO)O2)c(=O)[nH]c1=O [Telbivudine (Sebivo, Tyzeka)]",96.7% and 104%,101%,105%,102%,99.2%,108%,113%,102%
"CCCCCCOc1cc(C)c(O)c(C)c1C [HTHQ(1-O-Hexyl-2,3,5-trimethylhydroquinone)]",93.5% and 93.8%,106%,89.1%,96%,91.1%,102%,98.7%,107%
O=C(NC1CCOCC1)c1ccc(-c2cc(-c3c[nH]nc3-c3ccccn3)ccn2)cc1,88.3% and 99.8%,93%,102%,110%,103%,103%,101%,101%
COc1cc2c(cc1OC)[C@@H]1Cc3ccc(OC)c(OC)c3CN1CC2 [Tetrahydropalmatine hydrochloride],89.6% and 96.5%,95.6%,91.4%,93.7%,93.4%,101%,103%,83.9%
CC(C)NC(=O)C1CCC(n2c(NC(=O)c3ccc(F)cc3)nc3ccc(CN4CCC(C(C)(C)O)CC4)cc32)CC1 (configuration not stated) [Belizatinib (TSR-011)],59.4% and 65.3%,56.9%,41.4%,45%,7.89%,11.3%,19%,35.3%
CCc1cc(Nc2nc(-c3ccc(-n4cnc(C)c4)c(F)c3)cs2)c(C)cc1C,96% and 99.5%,91.5%,93.8%,101%,96.6%,93.9%,94.2%,91.9%
NCCOc1cc(C(=O)Nc2cc(OCCN)c3ccccc3n2)nc(C(=O)Nc2cc(OCCN)c3ccccc3n2)c1 [Pyridostatin Trifluoroacetate Salt],87.7% and 94.2%,72.6%,83.8%,84.5%,57.4%,33.6%,6.12%,17.8%
NNC(=O)c1ccncc1 [Isoniazid (Tubizid)],106% and 109%,112%,101%,107%,107%,106%,102%,115%
CC(C)NCC(O)c1ccc(NS(C)(=O)=O)cc1 (configuration not stated) [Sotalol HCl],106% and 102%,95.7%,101%,109%,104%,102%,106%,102%
COc1ccc(Cn2c3ncnc4c(ncn4Cc4ccc(OC)cc4)c-3nc2=O)cc1,1.11% and 1.3%,0.98%,4.49%,17.2%,9.44%,2.32%,4.12%,5.63%
OC[C@@H](O)[C@@H](O[C@H]1O[C@H](CO)[C@@H](O)[C@H](O)[C@H]1O)[C@H](O)[C@@H](O)CO [Maltitol],98.2% and 88.7%,98.6%,99.6%,105%,99.6%,99.9%,96.8%,107%
CO[C@@H](C)Cn1c(=O)n(C)c2cnc3ccc(-c4cncc(C(C)(C)O)c4)cc3c21,34.4% and 40.7%,35%,38.5%,35.8%,18.6%,19.2%,5.3%,13.6%
C[C@@H]1COCCN1c1cc(C2([S@](C)(=N)=O)CC2)nc(-c2cc[nH]c3nccc2-3)n1,15.9% and 23.3%,15.3%,19.2%,20.1%,11.1%,5.99%,10.6%,12%
NCc1ccc(S(N)(=O)=O)cc1 [Mafenide Acetate],102% and 98.3%,94.8%,95.8%,106%,91.9%,101%,102%,110%
COc1cccc(-c2cc(F)ccc2C2Cc3nc(N)nc(C)c3C(=O)N2)n1 (configuration not stated),21.2% and 27.1%,24%,29.6%,24.7%,1.82%,3%,15.3%,19.9%
N#Cc1c(Oc2ccc(F)c(NC(=O)Cc3cccc(C(F)(F)F)c3)c2)ccc2nc(NC(=O)C3CC3)sc12,12.9% and 18.9%,19%,40.9%,36.8%,36.6%,25.9%,31.6%,36.8%
NN1CC(=O)NC1=O [1-Aminohydantoin Hydrochloride],103%,97.1%,99.8%,106%,97.1%,101%,89.2%,106%
CN1CCN(C(=O)C=Cc2ccc([N+](=O)[O-])o2)CC1,43.9% and 54.3%,65.3%,65%,72.4%,40.7%,35.7%,24.7%,42.6%
O=c1[nH]cnc2nc[nH]c12 [Hypoxanthine],98.8% and 108%,96.8%,101%,116%,103%,115%,103%,105%
OC[C@H]1O[C@@H](O[C@@H]2OC=C[C@H]3[C@H](O)[C@@H]4O[C@]4(CO)[C@@H]23)[C@H](O)[C@@H](O)[C@@H]1O [Catalpol],106% and 108%,104%,103%,115%,99.9%,105%,96.7%,106%

Structure (SMILES),cell viability (K562; SRSF2 genotype: SRSF2 P95H/wt),cell viability (K562; SRSF2 genotype: SRSF2 wt/wt),cell viability (MARIMO; SRSF2 genotype: SRSF2 P95H/wt),cell viability (MARIMO; SRSF2 genotype: SRSF2 wt/wt),cell viability (MOLM14; SRSF2 genotype: SRSF2 P95H/wt),cell viability (MOLM14; SRSF2 genotype: SRSF2 wt/wt),cell viability (OCI-AML2; SRSF2 genotype: P95H/wt),cell viability (OCI-AML2; SRSF2 genotype: wt/wt)
CCOC(=O)C1=C(C)NC(C)=C(C(=O)OC)C1c1cccc([N+](=O)[O-])c1 (configuration not stated) [Nitrendipine],101% and 104%,100%,97.3%,99.9%,97.7%,103%,122%,111%
COc1ccc(-c2nc3cc(C4=NNC(=O)CC4C)ccc3[nH]2)cc1 (configuration not stated) [Pimobendan (Vetmedin)],59.4% and 65.2%,68.4%,65.5%,57.5%,68%,83.6%,89.3%,84.4%
Cc1nccn1CC1CCc2c(c3ccccc3n2C)C1=O (configuration not stated) [Ondansetron Hydrochloride Dihydrate],95.8% and 94.2%,91.5%,95.9%,108%,97.4%,97.4%,88.6%,99.1%
C[C@H](Cc1cc2c(c(C(N)=O)c1)N(CCCO)CC2)NCCOc1ccccc1OCC(F)(F)F [Silodosin],81.7% and 88.2%,87.5%,86.2%,85.6%,87.2%,89.5%,74.7%,80%
COc1cc(C(=O)OCCCCNC(=N)N)cc(OC)c1O [Leonurine Hydrochloride],95.9% and 95.7%,101%,98.8%,95.4%,98%,102%,101%,98.6%
NS(=O)(=O)c1cc(Cl)c(Cl)c(S(N)(=O)=O)c1 [Dichlorphenamide (Diclofenamide)],108% and 97%,95.9%,91.9%,102%,105%,99.6%,93.4%,103%
COC(=O)N(C)c1c(N)nc(-c2nn(Cc3ccccc3F)c3ncccc23)nc1N [Riociguat (BAY 63-2521)],89.6% and 89.1%,82.6%,85%,99%,90.2%,94%,96.3%,108%
N#CC(=C(O)c1ccc(Cl)cc1Cl)c1nc2ccccc2c(=O)[nH]1 [HPI-4 (Ciliobrevin A)],91.5% and 92.8%,93.6%,98.9%,97%,92.1%,87.2%,106%,99.5%
CCCc1nc2c(C)cc(-c3nc4ccccc4n3C)cc2n1Cc1ccc(-c2ccccc2C(=O)O)cc1 [Telmisartan (Micardis)],103% and 107%,99.5%,112%,117%,110%,103%,108%,128%
Cc1c(-c2ccc(O)cc2)n(Cc2ccc(OCCN3CCCCCC3)cc2)c2ccc(O)cc12 [Bazedoxifene HCl],1.11% and 0.75%,0.96%,17.3%,27.5%,0.32%,0.46%,0.41%,0.44%
CCN1CCN(C(=O)N[C@@H](C(=O)N[C@@H]2C(=O)N3C(C(=O)O)=C(CSc4nnnn4C)CS[C@H]23)c2ccc(O)cc2)C(=O)C1=O [Cefoperazone (Cefobid)],100% and 97.5%,91.7%,104%,101%,98.1%,97.3%,100%,104%
C=C(C)C1CC=C(C=NO)CC1 (configuration not stated) [Perillartine],100%,98.3%,104%,105%,93%,99.8%,100%,112%
COc1ccc(C2CNC(=O)C2)cc1OC1CCCC1 (stereo not drawn) [S-(+)-Rolipram],94.7% and 105%,102%,102%,110%,99.8%,108%,96.7%,103%
COCC[n+]1c2c(n(Cc3cnccn3)c1C)C(=O)c1ccccc1C2=O [YM155 (Sepantronium Bromide)],0.4% and 0.35%,0.47%,0.69%,1.06%,0.33%,0.32%,0.31%,0.36%
COc1cc2c3cc1Oc1c(OC)c(OC)cc4c1[C@@H](Cc1ccc(O)c(c1)Oc1ccc(cc1)C[C@@H]3N(C)CC2)N(C)CC4 [Berbamine],62.8% and 49.4%,57.5%,72.7%,67.2%,72.8%,67.6%,39.3%,54.9%
"CC(=O)c1cc(O)ccc1O [2',5'-Dihydroxyacetophenone]",90.6% and 97.4%,97.7%,94.6%,87.5%,103%,97.6%,94.7%,101%
N#Cc1ccc2[nH]c(O)c(-c3ccc(CN4CCOCC4)cn3)c2c1,73.5% and 54.9%,78.4%,81.4%,97.9%,71.2%,93.3%,98.7%,123%
CC(=O)Oc1cc2c(s1)CCN(C(C(=O)C1CC1)c1ccccc1F)C2 (configuration not stated) [Prasugrel (Effient)],26.1% and 36.8%,32.7%,9.74%,14.8%,23.1%,6.67%,20.9%,23.1%
C[C@H](C[C@H](O)[C@@H](O)C(C)(C)O)C1=C2C[C@H](O)[C@H]3[C@@]4(C)CCC(=O)C(C)(C)[C@@H]4CC[C@]3(C)[C@@]2(C)CC1 [Alisol A],85.4% and 85.1%,89.8%,86.9%,79.1%,98.4%,96.2%,84.9%,83.5%
NC(=O)c1ncn([C@@H]2O[C@H](CO)[C@@H](O)[C@H]2O)n1 [Ribavirin (Copegus)],100% and 95.1%,90.2%,87.2%,97.3%,56.2%,24%,99.6%,92.5%
COCCCOc1ccnc(C[S+]([O-])c2nc3ccccc3[nH]2)c1C (configuration not stated) [Rebeprazole sodium],95.2% and 93.6%,101%,104%,106%,95.6%,102%,97.4%,113%
CC(NC(=O)Cc1cc(F)cc(F)c1)C(=O)NC1C(=O)N(C)c2ccccc2-c2ccccc21 (configuration not stated),101% and 102%,108%,99.7%,94.5%,105%,104%,105%,107%
